Values joined by “and” are separate entries in the source; they are usually repeats but may differ in a detail not shown here. Equal values may be shown once.
tested on: HT29 sg-Ctrl (RNF43 wildtype); test: cell viability activity relative to DMSO (negative = inhibition); higher = more viable cells (less growth inhibition); details: 5 µM; 96 h
Description: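 Broad Repurposing Library primary screen at a single dose of 5 uM. HT29 sg-Ctrl and HT29 RNF43 G659fs CRISPR-edited isogenic cells were seeded at 2500 cells/well in 384-well plates in duplicate and treated for 96 h. Viability was read by CellTiter-Glo and reported as % activity relative to DMSO, with MG132 as the positive control (negative = growth inhibition).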

Question: `CC1(C)CC(Oc2ccc(-c3ccc(-c4cn[nH]c4)cc3O)nn2)CC(C)(C)N1` was tested. Which cell viability activity did it give?
Answer: -89.2%

Question: For `O=c1[nH]c(=O)n([C@H]2C[C@H](O)[C@@H](CO)O2)cc1F`, which cell viability activity is on record?
Answer: -54.2% and -63.2%

Question: `c1cc(-c2cnn3cc(-c4ccc(N5CCNCC5)cc4)cnc23)c2cccnc2c1` was tested. Which cell viability activity did it give?
Answer: -96.2%

Question: How did the cell viability activity turn out when `NC(=NC1C2CC3CC(C2)CC1C3)Nc1ccc(I)cc1` (stereo not given) was run?
Answer: -69.8%

Question: For `CC1(C)CC[C@]2(C(=O)O)CC[C@]3(C)[C@H](C(=O)C=C4[C@@]5(C)C=C(C#N)C(=O)C(C)(C)[C@@H]5CC[C@]43C)[C@@H]2C1`, which cell viability activity is on record?
Answer: -82.9%

Question: Which cell viability activity does the source give for `COC(=O)Nc1ccc(-c2nc(N3CCOCC3)c3cnn(C4CCN(C(=O)OC)CC4)c3n2)cc1` here?
Answer: -38%

Question: For `Nc1ccn([C@@H]2O[C@H](CO)[C@@H](O)C2(F)F)c(=O)n1`, which cell viability activity is on record?
Answer: -67.1%

Question: For `Fc1ccc(-n2cc(CCCCN3CCC4(CC3)OCc3ccccc34)c3ccccc32)cc1`, which cell viability activity is on record?
Answer: -62.5%

Question: For `Cc1nc(NC(=O)N2CCC[C@H]2C(N)=O)sc1-c1ccnc(C(C)(C)C(F)(F)F)c1`, which cell viability activity is on record?
Answer: -16%

Question: How did the cell viability activity turn out when `Cn1cc(-c2ccc(S(=O)(=O)n3ccc(/C=C/C(=O)Nc4ccccc4N)c3)cc2)cn1` was run?
Answer: -63.3%

Question: `CN(C)c1ccc(C(=O)NCCCCCCC(=O)NO)cc1` was tested. Which cell viability activity did it give?
Answer: -82%

Question: Which cell viability activity does the source give for `CN(Cc1cnc2nc(N)nc(N)c2n1)c1ccc(C(=O)N[C@@H](CCC(=O)O)C(=O)O)cc1` here?
Answer: -66%

Question: For `CCCCCCCC/C=C/CCCCCCCC(=O)OC[C@H]1O[C@@H](n2ccc(N)nc2=O)C(F)(F)[C@@H]1O`, which cell viability activity is on record?
Answer: -51.8%

Question: Which cell viability activity does the source give for `O=C1C(Cl)=C(NCCN2CCOCC2)C(=O)c2ncccc21` here?
Answer: -94.7%

Question: For `O=C(CCCCCCNC(=O)c1cnc(N(c2ccccc2)c2ccccc2)nc1)NO`, which cell viability activity is on record?
Answer: -45.9%

Question: How did the cell viability activity turn out when `O=C1/C(=C/c2ccccc2)C(NC2CCCCC2)c2ccccc21` (stereo not given) was run?
Answer: -74.6%

Question: Which cell viability activity does the source give for `NC(=S)N/N=C/c1ncccc1N` here?
Answer: -69.1%

Question: With `CC(C)c1ccc(NC(=O)Cn2cnc3c2c(=O)n(C)c(=O)n3C)cc1` as the compound, how does the cell viability activity read?
Answer: -23.8%

Question: `O=C(CCCCCCC(=O)Nc1cccnc1)NO` was tested. Which cell viability activity did it give?
Answer: -42.7%

Question: For `Cc1cnc(Nc2ccc(N3CCN(C)CC3)cc2)nc1Nc1cccc(S(=O)(=O)NC(C)(C)C)c1`, which cell viability activity is on record?
Answer: -89.4%

Question: With `CC[C@H](C)[C@@H]([C@@H](CC(=O)N1CCC[C@H]1[C@H](OC)[C@@H](C)C(=O)N[C@@H](Cc1ccccc1)c1nccs1)OC)N(C)C(=O)[C@@H](NC(=O)[C@H](C(C)C)N(C)C)C(C)C` as the compound, how does the cell viability activity read?
Answer: -43%

Question: Which cell viability activity does the source give for `C[C@@H](NCCCc1cccc(C(F)(F)F)c1)c1cccc2ccccc12` here?
Answer: -41.7%

Question: Which cell viability activity does the source give for `C[C@@H]1CC[C@@]2(NC1)O[C@H]1C[C@H]3[C@@H]4CC=C5C[C@@H](O[C@@H]6O[C@H](CO)[C@@H](O[C@@H]7O[C@@H](C)[C@H](O)[C@@H](O)[C@H]7O)[C@H](O)[C@H]6O[C@@H]6O[C@@H](C)[C@H](O)[C@@H](O)[C@H]6O)CC[C@]5(C)[C@H]4CC[C@]3(C)[C@H]1[C@@H]2C` here?
Answer: -86.6%

Question: How did the cell viability activity turn out when `CC(C)c1cc(CNc2nc(Nc3cc(C4CC4)[nH]n3)cc(N3CCN(C)CC3)n2)on1` was run?
Answer: -84.3%

Question: How did the cell viability activity turn out when `Nc1nc(=O)n([C@H]2C[C@H](O)[C@@H](CO)O2)cc1F` was run?
Answer: -71%
